Inconclusive results are not listed. Calls of active or inactive are those of the source. Unless noted, calls come from the whole dose curve; as a rule, active = well fitted curve in the direction sought with a large enough effect in the repeat runs; inconclusive = weak or mixed curves; inactive = no such curve, though single readings can be large; an effect the other way counts as inactive or inconclusive.
How the values were obtained:
[1] = qHTS assay to identify small molecule agonists of the peroxisome proliferator-activated receptor delta (PPARd) signaling pathway - cell viability counter screen (AID 743211); note: nearly all actives have a fitted effect of over 55% in size
Outline: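 Counter screen for cytotoxicity run in parallel with the PPARd reporter screen. Beta-lactamase reporter HEK293H cells exposed to compounds 17 h; ATP-based CellTiter-Glo luminescence quantified viability.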

[2] = molecular target: Peroxisome proliferator-activated receptor delta (Homo sapiens) (UniProt Q03181); experiment: qHTS assay to identify small molecule agonists of the peroxisome proliferator-activated receptor delta (PPARd) signaling pathway (AID 743212; calls by dose curve)
Chain of Peroxisome proliferator-activated receptor delta (Homo sapiens) (Q03181 whole entry, looked up): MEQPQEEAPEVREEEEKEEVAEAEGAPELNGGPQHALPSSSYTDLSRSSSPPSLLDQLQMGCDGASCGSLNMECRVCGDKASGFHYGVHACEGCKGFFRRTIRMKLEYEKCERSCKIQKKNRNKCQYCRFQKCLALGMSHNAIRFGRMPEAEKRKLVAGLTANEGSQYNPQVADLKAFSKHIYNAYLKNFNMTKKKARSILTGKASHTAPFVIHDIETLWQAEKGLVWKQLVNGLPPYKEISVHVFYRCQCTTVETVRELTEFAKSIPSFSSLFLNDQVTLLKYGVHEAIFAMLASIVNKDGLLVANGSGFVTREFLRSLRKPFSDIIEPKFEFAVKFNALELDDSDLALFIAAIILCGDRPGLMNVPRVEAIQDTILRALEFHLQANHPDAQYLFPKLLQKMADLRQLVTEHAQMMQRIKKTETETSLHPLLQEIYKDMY
Outline: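 GeneBLAzer UAS-bla HEK293H cells carrying a PPARδ construct were exposed to compounds at 37 °C. Beta-lactamase activity was read by FRET fluorescence after 2 h at room temperature with LiveBLAzer B/G substrate.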

[3] = molecular target: Peroxisome proliferator-activated receptor delta (Homo sapiens) (UniProt Q03181); experiment: qHTS assay to identify small molecule antagonists of the peroxisome proliferator-activated receptor delta (PPARd) signaling pathway (AID 743215; active = well fitted inhibition curve with a large enough effect in the signal ratio in the repeat runs, not every such curve was filed as active; the % refers to the signal ratio;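 note: cells stimulated with agonist L165041 at 300 nM final during compound exposure; series mostly up to about 62 µM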)
Outline: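 HEK293H UAS-bla, PPARd; agonist L165041 300 nM final with cpd in DMSO; 37 C 17 h; FRET substrate, RT 2 h; fluorescence intensity.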

[4] = qHTS assay to identify small molecule agonists of the farnesoid-X-receptor (FXR) signaling pathway - cell viability counter screen (AID 743218); note: nearly all actives have a fitted effect of over 45% in size
Outline: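 Parallel cytotoxicity test: compound-treated (16 h, 37 C) HEK 293T FXR-bla reporter cells were lysed with CellTiter-Glo and luminescence recorded.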

[5] = qHTS assay to identify small molecule antagonists of the farnesoid-X-receptor (FXR) signaling pathway - cell viability counter screen (AID 743221; active = well fitted cell-killing curve with a large enough effect in the repeat runs, not every such curve was filed as active; note: nearly all actives have a fitted effect of over 50% in size)
Outline: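 Multiplexed counter screen: viability of FXR-bla HEK 293T cells under agonist stimulation by chenodeoxycholic acid (50 uM, final) and test compound for 16 h at 37 C, measured by CellTiter-Glo luminescence in the reporter wells.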

[6] = molecular target: Vitamin D3 receptor (Homo sapiens) (UniProt P11473); experiment: qHTS assay to identify small molecule agonists of the vitamin D receptor (VDR) signaling pathway (AID 743222; calls by dose curve)
Chain of Vitamin D3 receptor (Homo sapiens) (P11473 whole entry, looked up): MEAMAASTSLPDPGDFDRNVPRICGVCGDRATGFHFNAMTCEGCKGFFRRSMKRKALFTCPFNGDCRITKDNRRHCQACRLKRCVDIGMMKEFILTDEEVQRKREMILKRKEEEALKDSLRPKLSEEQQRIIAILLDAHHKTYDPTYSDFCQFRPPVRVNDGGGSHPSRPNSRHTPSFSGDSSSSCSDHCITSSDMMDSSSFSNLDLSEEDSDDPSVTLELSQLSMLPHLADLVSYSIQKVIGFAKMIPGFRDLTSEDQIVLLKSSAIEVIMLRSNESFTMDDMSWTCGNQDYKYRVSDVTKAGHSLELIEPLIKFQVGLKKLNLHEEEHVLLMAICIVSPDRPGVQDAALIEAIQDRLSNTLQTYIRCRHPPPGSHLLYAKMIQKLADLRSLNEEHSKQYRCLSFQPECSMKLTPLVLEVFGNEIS
Outline: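 In VDR-bla cells, compound-induced beta-lactamase expression is quantified by FRET substrate fluorescence. Treatment lasts 16 h at 37C; substrate develops 2 h at room temperature.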

[7] = molecular target: Vitamin D3 receptor (Homo sapiens) (UniProt P11473); experiment: qHTS assay to identify small molecule antagonists of the vitamin D receptor (VDR) signaling pathway (AID 743223; active = well fitted inhibition curve with a large enough effect in the signal ratio in the repeat runs, not every such curve was filed as active; the % refers to the signal ratio)
Outline: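 Cells carrying a VDR-driven beta-lactamase reporter (VDR-bla) were co-treated with compound and 3 nM final 1alpha,25-dihydroxyvitamin D3 for 16 h at 37C; reporter activity was measured as FRET substrate fluorescence after 2 h at room temperature.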

[8] = qHTS assay to identify small molecule antagonists of the peroxisome proliferator-activated receptor delta (PPARd) signaling pathway - cell viability counter screen (AID 743213); note: nearly all actives have a fitted effect of over 50% in size
Outline: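 PPARd-bla HEK293H cells (3000/well) got compound plus 300 nM L165041 agonist for 17 h at 37 C. Viability in the same wells came from CellTiter-Glo luminescence after 30 min at room temperature.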

[9] = molecular target: Bile acid receptor (Homo sapiens) (UniProt Q96RI1); experiment: qHTS assay to identify small molecule antagonists of the farnesoid-X-receptor (FXR) signaling pathway (AID 743217; active = well fitted inhibition curve with a large enough effect in the signal ratio in the repeat runs, not every such curve was filed as active; the % refers to the signal ratio)
Chain of Bile acid receptor (Homo sapiens) (Q96RI1 whole entry, looked up): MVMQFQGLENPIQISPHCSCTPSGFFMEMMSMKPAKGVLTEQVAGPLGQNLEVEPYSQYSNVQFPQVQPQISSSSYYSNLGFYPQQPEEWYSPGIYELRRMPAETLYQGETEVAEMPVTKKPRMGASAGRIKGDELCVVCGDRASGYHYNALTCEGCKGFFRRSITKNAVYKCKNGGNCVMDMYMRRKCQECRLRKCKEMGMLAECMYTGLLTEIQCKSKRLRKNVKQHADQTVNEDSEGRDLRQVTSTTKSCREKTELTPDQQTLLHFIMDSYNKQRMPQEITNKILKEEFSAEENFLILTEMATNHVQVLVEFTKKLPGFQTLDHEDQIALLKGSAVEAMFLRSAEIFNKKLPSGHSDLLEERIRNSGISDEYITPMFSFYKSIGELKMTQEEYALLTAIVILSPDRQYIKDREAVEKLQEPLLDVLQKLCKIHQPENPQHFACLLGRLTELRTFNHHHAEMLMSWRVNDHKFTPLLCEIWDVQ
Outline: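 GeneBLAzer FXR-UAS-bla HEK 293T, CDCA-stimulated (50 uM final). Compound treatment 16 h, 37 °C. Detection: beta-lactamase cleavage of B/G FRET substrate, fluorescence.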

[10] = molecular target: Bile acid receptor (Homo sapiens) (UniProt Q96RI1); experiment: qHTS assay to identify small molecule agonists of the farnesoid-X-receptor (FXR) signaling pathway (AID 743220; active = well fitted activation curve with a large enough effect in the signal ratio in the repeat runs, not every such curve was filed as active; the % refers to the signal ratio)
Outline: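 Beta-lactamase reporter under UAS control in GeneBLAzer FXR HEK 293T cells (5000/well) measured with LiveBLAzer FRET substrate after 2 h at room temperature. Compound exposure lasted 16 h at 37C.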
% is set by controls: 0 for no effect and ±100 for the full control effect.

NCCNCCN
inactive: outcome [1] | Potency [2] | outcome [3] | outcome [4] | outcome [5] | outcome [6] | outcome [7]

CCOC(=O)c1ccc(N)cc1
inactive: outcome [1] | outcome [8] | outcome [9] | outcome [4] | outcome [10] | outcome [5] | outcome [7]

CCCCCCO
inactive: outcome [1] | outcome [8] | outcome [4] | outcome [5] | outcome [6] | outcome [7]

Brc1ccc(Br)c(Br)c1
inactive: outcome [1] | outcome [4] | outcome [5] | outcome [7]

CCCCCCCO
inactive: outcome [1] | outcome [8] | outcome [4] | outcome [5] | outcome [6] | outcome [7]

O=S(=O)(O)c1ccccc1
inactive: outcome [1] | outcome [9] | outcome [4] | outcome [10] | outcome [5] | outcome [6]

C=CC(=O)OCCC(=O)O
inactive: outcome [1] | outcome [8] | outcome [4] | outcome [5] | outcome [6] | outcome [7]

CC(=O)OCCOC(C)=O
inactive: outcome [1] | outcome [4] | outcome [5] | outcome [7]

CCOCCOCCOCCO
inactive: outcome [1] | outcome [8] | outcome [9] | outcome [4] | outcome [10] | outcome [5] | outcome [6] | outcome [7]

c1ccc2c(c1)Cc1ccccc1-2
inactive: outcome [1] | outcome [8] | outcome [9] | outcome [4] | outcome [10] | outcome [5] | outcome [6] | outcome [7]

COCCOC(=O)c1ccccc1C(=O)OCCOC
inactive: outcome [1] | Potency [2] | outcome [3] | outcome [4] | outcome [5] | outcome [7]

CC(O)CC(C)(C)O (configuration not stated)
inactive: outcome [1] | outcome [8] | outcome [4] | outcome [5] | outcome [6] | outcome [7]

COc1ccc(C)cc1N
inactive: outcome [1] | Potency [2] | outcome [3] | outcome [4] | outcome [5] | outcome [7]

C=CCCCCCCCCC(=O)O
inactive: outcome [1] | outcome [4] | outcome [5] | outcome [7]

O=C(O)Cn1c(=O)n(Cc2ccc(Br)cc2F)c(=O)c2ccc(Cl)cc21
inactive: outcome [1] | outcome [9] | outcome [4] | outcome [10] | outcome [5] | outcome [6]

CCCCCCCCCCO
inactive: outcome [1] | outcome [8] | outcome [9] | outcome [4] | outcome [10] | outcome [5] | outcome [6]

CNC(=S)N(C)C
inactive: outcome [1] | outcome [8] | outcome [4] | outcome [5] | outcome [7]

CCc1ccccc1CC
inactive: outcome [1] | viability change, negative = cytotoxic [8] -6.24% [at 13.7 µM] | viability change, negative = cytotoxic [4] 18.7% [at 13.2 µM] | outcome [5]

CCCCCCCC=O
inactive: outcome [1] | outcome [8] | outcome [4] | outcome [5] | outcome [6] | outcome [7]

CC1(C)NC(=O)NC1=O
inactive: outcome [1] | Potency [2] | outcome [3] | outcome [4] | outcome [5] | outcome [6] | outcome [7]

CN(C)CCOC(=O)COc1ccc(Cl)cc1
inactive: outcome [1] | Potency [2] | outcome [3] | outcome [4] | outcome [5] | outcome [7]

O=C1CCCC1
inactive: outcome [1] | outcome [8] | outcome [4] | outcome [5] | outcome [7]

OCc1ccccc1
inactive: outcome [1] | outcome [4] | outcome [5] | outcome [6] | outcome [7]

C=CC(C)CCCC(C)(C)O (configuration not stated)
inactive: outcome [1] | Potency [2] | outcome [3] | outcome [4] | outcome [5] | outcome [6] | outcome [7]

CCOCC(=O)O
inactive: outcome [1] | Potency [2] | outcome [3] | outcome [4] | outcome [5] | outcome [7]

C=C(C)CNCC
inactive: outcome [1] | Potency [2] | outcome [3] | outcome [4] | outcome [5] | outcome [7]

CCO[Si](CCC#N)(OCC)OCC
inactive: outcome [1] | outcome [8] | outcome [9] | outcome [4] | outcome [10] | outcome [5]

CCCCCCCCCCCCCCCC(=O)OC(C)C
inactive: outcome [1] | Potency [2] | outcome [3] | outcome [4] | outcome [5] | outcome [7]

C=C(C)[C@H]1CC=C(C)C(=O)C1
inactive: outcome [1] | outcome [8] | outcome [4] | outcome [5] | outcome [6] | outcome [7]

CC(CCO)CC(C)(C)C (configuration not stated)
inactive: outcome [1] | outcome [8] | outcome [4] | outcome [5]

O=c1[nH]cnc2[nH]ncc12
inactive: outcome [1] | Potency [2] | outcome [3] | outcome [4] | outcome [5] | outcome [7]

CC(C)(C#N)c1cc(Cn2cncn2)cc(C(C)(C)C#N)c1
inactive: outcome [1] | outcome [8] | outcome [9] | outcome [4] | outcome [10] | outcome [5] | outcome [7]

C[C@]12CCC(=O)C=C1CC[C@@H]1[C@@H]2[C@@H](O)C[C@@]2(C)[C@H]1CC[C@]2(O)C(=O)CO
inactive: outcome [1] | Potency [2] | outcome [3] | outcome [4] | outcome [5] | outcome [7]

C=CCc1ccc(OC)c(OC)c1
inactive: outcome [1] | Potency [2] | outcome [9] | outcome [4] | outcome [10] | outcome [5] | outcome [6]

CC1(C)OC[C@@H]2O[C@@]3(C(=O)O)OC(C)(C)O[C@H]3[C@@H]2O1
inactive: outcome [1] | outcome [8] | outcome [4] | outcome [5] | outcome [7]

— PubChem BioAssay (Tox21)
